Experimental data: PubChem BioAssay
Results filed as inconclusive are left out. Unmarked numbers belong to inactive results.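 Rule for the calls: active = viability at or below 27.92% in each of two runs, the all-compound median minus 4 SD; inconclusive = no clear call, values can overlap the other calls; inactive = the rest.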

assay: viability of PTEN-null HCT116 cells – cell-based, HCT116 clonal line, CellTiter-Glo, pilot screen (AID 824); conditions: HCT116 PTEN-deleted viability, 60 h, at 10 µM, hits give low values;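 note: 0% = 20 µM Hyamine control and 100% = vehicle cell control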

Compound | viability
CCCCOC(=O)Cc1c(O)c2ccccc2[nH]c1=O | 93.2%
CCOc1ccc(S(=O)(=O)Nc2ccccc2C(=O)NCC2CCCO2)cc1 (centres undefined) | 95.5%
O=C1C(Cl)=C(NCC2CCCO2)C(=O)N1C1CCCCC1 (centres undefined) | 90.2%
CC1=C(C(=O)N2CCOCC2)C(c2cccs2)NC(=O)N1 (centres undefined) | 99.9%
CCC1CCCCN1C(=O)CSc1nnc(-c2ccc(Cl)cc2)o1 (centres undefined) | 90.9%
COC(=O)CN1C(=O)C(O)(CC(=O)c2cccc(Br)c2)c2ccccc21 (centres undefined) | 86.9%
O=P(O)(CCc1ccccn1)CN1CCOCC1 | 92.5%
O=C(NCc1cccnc1)NC1(C(F)(F)F)Oc2ccc(Cl)cc2O1 (centres undefined) | 58.7%
CN(C)C(C(=O)NC1CCCCC1)c1ccc(Cl)cc1 (centres undefined) | 84.2%
COc1ccc(C)cc1NC(=O)C1CCCN(S(=O)(=O)c2c(C)noc2/C=C/N(C)C)C1 (centres undefined) | 100%
COc1ccc(S(=O)(=O)Nc2ccc3c(c2)OCO3)cc1C(=O)O | 94.5%
O=C(Nc1nnc(C2CC2)s1)c1cc(-c2ccccc2)nn1-c1ccccc1 | 71.9%
O=C(Oc1cccnc1)c1cccc(Cl)c1 | 97.5%
COc1ccc(N2CCN(C(=O)c3ccc4nc(N5CCCCC5)sc4c3)CC2)cc1 | 87%
O=C(Cn1cc2c(n1)CCCC2)Nc1ccccc1Br | 86.7%
CCCN(CC1CC1)S(=O)(=O)c1ccc(S(N)(=O)=O)cc1 | 90.3%
Fc1ccccc1N1CCN(C2CCN(Cc3c[nH]c4ccccc34)CC2)CC1 | 58.8%
COc1ccccc1NC(=O)C1=C(C)Nc2nc(-c3cccs3)nn2C1c1cccnc1 (centres undefined) | 91.4%
COc1ccccc1NC1C=CS(=O)(=O)C1 (centres undefined) | 94.4%
COc1ccc(C2(C(=O)NCCCN(C)C)CCOCC2)cc1 | 100%
COc1ccccc1C1NC(=O)NC(C)=C1C(=O)Nc1cccc(C)c1C (centres undefined) | 102%
CCCCSCc1[nH]c(=O)[nH]c1C(=O)CCCCC(=O)OCC | 100%
Cn1cc(S(=O)(=O)N2CCN(Cc3ccccc3)CC2)c(=O)n(C)c1=O | 95.5%
CCOc1ccc(S(=O)(=O)n2ccnc2)c2ccccc12 | 106%
